Hits are enriched below; roughly 12% of the tested compounds scored in any of these assays.
PLK1 PBD inh = PLK1 (human) polo-box domain binding inhibition. P53350. Plk1 PBD binding of FITC phosphopeptide, fluorescence polarization. Potency, µM, without a hit: max response, negative = inhibition, actives largely listed as inhibitors. 360,000 tested, 2.8% active. AID 720504; further: series mostly up to about 57 µM; on the % scale 0 is the no-effect control and ±100 the full control effect; nearly all actives have a fitted effect of over 65% in size
JMJD2A Tudor inh = JMJD2A Tudor domain (human) inhibition | O75164 | AlphaScreen JMJD2A-Tudor / H3K4me3 peptide binding | Potency, µM (doses to about 114 µM), for inactives: at the top dose activity change, negative = inhibition, usual class: inhibitors | 390,000 tested, 4.4% active | AID 504339; further: on the % scale 0 is the no-effect control and ±100 the full control effect; nearly all actives have a fitted effect of over 50% in size
HP1b binding inh = inhibitors of HP1-beta chromodomain binding to methylated histone tails; Potency, µM (highest dose often 114 µM), without a hit: at the highest dose activity change, negative = inhibition, most hits filed as inhibitors; P83916; 390,000 tested, 0.56% active; AlphaScreen HP1-beta / biotin-H3K9me3 peptide binding; further: nearly all actives have a fitted effect of over 70% in size
Target sequence (P83916 whole entry, looked up): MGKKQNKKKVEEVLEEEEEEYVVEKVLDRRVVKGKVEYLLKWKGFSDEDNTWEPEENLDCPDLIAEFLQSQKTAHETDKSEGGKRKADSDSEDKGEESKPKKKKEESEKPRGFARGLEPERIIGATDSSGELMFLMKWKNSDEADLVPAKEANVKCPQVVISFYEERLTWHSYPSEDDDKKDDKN
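AlphaScreen: HP1-beta (50 nM) preformed 30 min with biotin-H3(1-18)K9me3 peptide (50 nM) in PBS pH 7.4, 0.01% Tween-20. Compound added for 30 min at RT, then streptavidin donor/nickel chelate acceptor beads (10 ug/mL) for 30 min.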
G9a block = blocks human histone lysine methyltransferase G9a; 350,000 tested, 8.8% active; Potency, µM (top dose mostly 102 µM), without a hit: top-dose activity, negative = inhibition, actives largely listed as inhibitors; Q96KQ7; G9a H3K9 monomethylation, AlphaScreen, 2 h; further: on the % scale 0 is the no-effect control and ±100 the full control effect; nearly all actives have a fitted effect of over 75% in size
Target sequence (Q96KQ7 913-1193 limits assumed): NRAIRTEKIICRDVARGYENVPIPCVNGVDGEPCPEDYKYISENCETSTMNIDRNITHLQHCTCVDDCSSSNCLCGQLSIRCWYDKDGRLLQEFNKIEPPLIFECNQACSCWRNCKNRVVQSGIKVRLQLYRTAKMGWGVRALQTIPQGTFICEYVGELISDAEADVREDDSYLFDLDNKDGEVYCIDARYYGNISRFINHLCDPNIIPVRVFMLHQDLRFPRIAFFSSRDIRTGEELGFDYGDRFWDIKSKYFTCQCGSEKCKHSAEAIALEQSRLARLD
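Quantitative HTS format: methyltransferase activity on a biotin-tagged H3K9 peptide is measured by AlphaScreen, using a rabbit anti-monomethyl-H3K9 antibody with streptavidin donor and anti-IgG acceptor beads. Final levels are 20 nM enzyme, 500 nM peptide, 20 uM SAM; 2 h RT.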
Sfp PPTase inh = blocks B. subtilis Sfp PPTase activity | Q9F4F7 | Biochemical Sfp PPTase activity, qHTS | Potency, µM, inactives show largest response in the series, negative = inhibition, actives largely listed as inhibitors | 310,000 tested, 3.5% active | AID 1490;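 further: the enzyme is Sfp with the accession as filed and its product quenches rhodamine fluorescence; 0% = enzyme reaction without inhibitor and -100% = no enzyme wells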
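Reaction rates are the 30-min fluorescence difference (ex 525, em 598 nm) in wells containing 15 nM Sfp, 5 uM rhodamine-CoA and 12.5 uM BHQ-2-YbbR at pH 7.6 with 10 mM MgCl2.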
BAZ2B block = BAZ2B (human) inhibition | AID 504333 | Q9UIF8 | 360,000 tested, 4.4% active | AlphaScreen BAZ2B-H3K14Ac peptide displacement | Potency, µM (highest dose often 114 µM), for inactives: at the top dose activity change, negative = inhibition, usual class: inhibitors; further: on the % scale 0 is the no-effect control and ±100 the full control effect; nearly all actives have a fitted effect of over 60% in size
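AlphaScreen displacement: compounds (up to 110uM) incubated 30 min at room temperature with a preformed 50 nM BAZ2B/50 nM biotinylated H3K14Ac peptide complex in PBS pH 7.4 with Tween-20. Donor and acceptor beads at 10 ug/mL final added, 20 min light-protected before reading.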
The depositor's hits bear a star; ? = inconclusive; . = no result given; ! = not confirmed by another sample; [ ] = remark or other dose. The call rests on the fitted dose curve; in most records, active means well fitted curve in the direction sought with a large enough effect; inconclusive means small, poorly fitted or top-dose-only effect, or another doubt; inactive means no such curve, though single readings can be large; an effect the other way counts as inactive or inconclusive. Potency means the concentration at half of the fitted maximal effect.

SMILES | PLK1 PBD inh | JMJD2A Tudor inh | HP1b binding inh | G9a block | Sfp PPTase inh | BAZ2B block
CCN1CCN(C(=S)c2ccc(OCC(=O)Nc3ccc(OC)cc3)cc2)CC1 | -4% | -12% | 12% | . | . | .
CCCC1=[N+](CC)CCn2c(C)ccc21 | -2% | ? | 6% | 14µM* | -7% | 8%
COc1ccc(NS(=O)(=O)c2csc(C(=O)N3CCCC3)c2)c(OC)c1 | -11% | -15% | 10%[57 µM] | . | 0% | 5%
CCCC(=O)Nc1nc(-c2ccc3c(c2)CCN3S(C)(=O)=O)cs1 | -14% | -9% | 12% | 11%[59 µM] | -14% | -11%
Cc1occc1C(=O)NCc1ccccc1 | -1% | -10% | 39% | 10%[0.0925 µM] | -4% | -16%
Cc1cccc(CN2CCc3c([nH]c4ccccc34)C2)c1 | -14% | 20µM* | 45µM* | 45µM* | -9% | 50µM*
O=C(CN1CCN(C(=O)c2ccco2)CC1)Nc1ccc(Cl)c(S(=O)(=O)N2CCOCC2)c1 | -3% | -5% | 24% | 56µM* | -1% | .
O=C(Nc1cccc(C(=O)Nc2ccc(S(=O)(=O)O)c3cc(S(=O)(=O)O)cc(S(=O)(=O)O)c23)c1)Nc1cccc(C(=O)Nc2ccc(S(=O)(=O)O)c3cc(S(=O)(=O)O)cc(S(=O)(=O)O)c23)c1 | . | . | . | 0.6µM* | 45µM*! | .
COC(=O)c1cc(Nc2cc(C)c3c(O)cccc3n2)cc(C(=O)OC)c1 | -4% | -13% | 31% | -4% | 2% | -17%
CC(=O)c1sc(N/N=C2\CC3CC2C(C)C3(C)C)nc1C (stereo unspecified) | -25% | ? | -12% | 40µM* | 35µM* | ?
Cc1cccc(C(C)C)c1NC(=O)c1ccc2c(c1)CCN2S(C)(=O)=O | . | 3% | 49% | 8%[59 µM] | . | 2%
Fc1cccc(-n2ncc3c2ncn2nc(Cc4ccccc4)nc32)c1 | . | -4% | 24% | -28%[59 µM] | . | -4%
Cc1cccc(-n2c(SCc3cc(=O)n4ccsc4n3)nc3ccccc32)c1 | -19% | ? | 8% | 5µM* | 6% | -30%
CC(=O)Nc1ccc(NC(=O)CCn2nnc3ccccc32)cc1 | 19µM* | ? | ? | . | -13% | 18%
Cc1cc(Cl)ccc1OCCCC(=O)NNC(=O)c1ccncc1 | -14% | -9% | 45% | 13%[12.7 µM] | . | 5%
Cc1sccc1C1C(C#N)=C(N)SC(N)=C1C#N | . | . | . | 1.1µM* | 18µM* | -35%
CSc1nnc(-c2cccc(NC(=O)c3ccccc3)c2)n1C | 1% | -3% | 25% | 50µM* | 1% | -25%
CC(/C=C/c1ccccc1)=N/NC(=O)CNC(=O)c1ccccc1F | -4% | -13% | 27% | ? | 10% | -20%
c1cncc(-c2nc(NCc3ccc4c(c3)OCO4)c3ccccc3n2)c1 | 4% | -14% | 49% | 5%[59 µM] | 45µM* | -24%
N#CCCN(NC1=NS(=O)(=O)c2ccccc21)C(=O)c1ccccc1Br | -10% | 35µM* | 59% | -3%[2.33 µM] | 7% | -1%
COc1ccc(CNC(=O)c2ccc(Br)o2)cc1 | 5% | 0% | 42% | 20µM* | -16% | 1%
Cc1cccc(-c2nc(CN3CCCC(C(=O)N4CCN(c5cc(Cl)ccc5C)CC4)C3)c(C)o2)c1 (stereo unspecified) | . | -33% | 1% | 14µM* | . | ?
CCCn1c(-c2ccc(F)cc2)nc2c(NCCN3CCSCC3)nc(C)nc21 | . | . | . | . | 4% | .
C#CCOCCOCCOCCNc1nc(N2CCN(C(=O)CCCCCCCCCCNC(=O)Cn3cc(C[C@@H](C)O)nn3)CC2)nc(N2CCN(C(=O)CCCCCCCCCCNC(=O)[C@H](CCCN=C(N)N)n3cc(C[C@@H](C)CC)nn3)CC2)n1 | 23% | 45µM* | ? | -35%[2.33 µM] | . | ?
